Source: PubChem BioAssay (Tox21)
Inconclusive results are not listed. Calls of active or inactive are those of the source. Unless noted, calls follow the shape of the dose curve; as a rule, active = well fitted curve in the direction sought with a large enough effect in the repeat runs; inconclusive = weak or mixed curves; inactive = no such curve, though single readings can be large; an effect the other way counts as inactive or inconclusive.

What was measured:
[1] = A CellTox Green Cytotoxicity Assay to monitor cytotoxicity in HEK293 cells - 32 hour (AID 1224881); also: nearly all actives have a fitted effect of over 40% in size
How it was run: (§1)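 Read-out: fluorescence of a cell-impermeant cyanine dye staining DNA of dead cells, proportional to cytotoxicity. HEK293, 600 cells/well with reagent, compound (23 nL DMSO) added after 5 h; reads at 0, 8, 16, 24, 32, 40 h.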

[2] = A CellTox Green Cytotoxicity Assay to monitor cytotoxicity in HepG2 cells - 0 hour (AID 1224882); also: nearly all actives have a fitted effect of over 35% in size
How it was run: (§2)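 HepG2, 600 cells/well premixed w/ CellTox Green; 5 h settle, 37 C/5% CO2; pintool cpd add (DMSO); 37 C, 40 h; fluorescence read at 0, 8, 16, 24, 32, 40 h.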

[3] = A CellTox Green Cytotoxicity Assay to monitor cytotoxicity in HepG2 cells - 32 hour (AID 1224883); also: nearly all actives have a fitted effect of over 50% in size; also: potency is read from the fitted curve at half-maximal effect
How it was run: as §2

[4] = qHTS RealTime-Glo MT Cell Viability Assay in HepG2 cells - 16 hour (AID 1224885); also: nearly all actives have a fitted effect of over 50% in size
How it was run: (§3)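 Real-time, nonlytic viability: 600 HepG2 cells/well mixed with NanoLuc enzyme plus prosubstrate; 5 h settle, compound (DMSO) added by pintool; luminescence monitored over 40 h at 37 C.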

[5] = qHTS RealTime-Glo MT Cell Viability Assay in HEK293 cells - 24 hour (AID 1224886); also: nearly all actives have a fitted effect of over 50% in size; also: potency is read from the fitted curve at half-maximal effect
How it was run: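 Cells + reagent dispensed (600 cells/well, HEK293) → 5 h at 37 C/5% CO2 → 23 nL compound in DMSO pinned → 40 h at 37 C → luminescence read at 0, 8, 16, 24, 32, 40 h.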

[6] = qHTS RealTime-Glo MT Cell Viability Assay in HEK293 cells - 8 hour (AID 1224887); also: nearly all actives have a fitted effect of over 50% in size; also: potency is read from the fitted curve at half-maximal effect
How it was run: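 Luminescence readout at each listed time point; HEK293, 600 cells/well, RealTime-Glo MT reagent added with cells; compounds pinned (23 nL in DMSO) after 5 h at 37 C; continuous culture at 37 C.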

[7] = A CellTox Green Cytotoxicity Assay to monitor cytotoxicity in HEK293 cells - 16 hour (AID 1224888); also: nearly all actives have a fitted effect of over 35% in size
How it was run: as §1

[8] = qHTS RealTime-Glo MT Cell Viability Assay in HepG2 cells - 0 hour (AID 1224889); also: nearly all actives have a fitted effect of over 50% in size; also: potency is read from the fitted curve at half-maximal effect
How it was run: as §3

[9] = A CellTox Green Cytotoxicity Assay to monitor cytotoxicity in HepG2 cells - 8 hour (AID 1224890); also: nearly all actives have a fitted effect of over 45% in size
How it was run: as §2

[10] = qHTS assay to identify small molecule antagonists of the estrogen receptor alpha (ER-alpha) signaling pathway using the BG1 cell line in the presence of 0.1 nM 17-beta-estradiol - cell viability counter screen (AID 1259241); also: nearly all actives have a fitted effect of over 40% in size; also: potency is read from the fitted curve at half-maximal effect
How it was run: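 Cells were plated and left 24 hr, compounds in DMSO were pinned in, 17beta-estradiol was added to 0.1 nM final, and after 22 hr CellTiter-Fluor reagent was added for 30 min before fluorescence was read.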

[11] = qHTS assay to identify small molecule antagonists of the androgen receptor (AR) signaling pathway using the MDA cell line in the presence of 0.5 nM R1881 - cell viability counter screen (AID 1259242); also: nearly all actives have a fitted effect of over 45% in size; also: potency is read from the fitted curve at half-maximal effect
How it was run: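 Live-cell protease fluorescence, CellTiter-Fluor, 30 min at 37C. Cells: MDA-kb2, 3,000/well, preincubated 5 hr. Compounds plus 0.5 nM R1881 final, 16 hr, 37C, 0% CO2.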

[12] = molecular target: Estrogen receptor (Homo sapiens) (UniProt P03372); test: qHTS assay to identify small molecule antagonists of the estrogen receptor alpha (ER-alpha) signaling pathway using the BG1 cell line in the presence of 0.1 nM 17-beta-estradiol (AID 1259244); also: nearly all actives have a fitted effect of over 50% in size; also: potency is read from the fitted curve at half-maximal effect
How it was run: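 Luminescence after ONE-Glo (30 min, room temperature) measured ERE-luciferase activity in VM7Luc4E2 cells treated 22 h with compound and 0.1 nM final 17beta-estradiol as stimulator.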

[13] = qHTS assay to identify small molecule HDAC inhibitors (AID 1259364); also: potency is read from the fitted curve at half-maximal effect;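 also: wild-type HCT-116 cells with endogenous class I/II HDAC activity; nearly all actives have a fitted effect of over 45% in size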
How it was run: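 HCT-116 (wild type), 1,500 cells/well, overnight; compound 2 hr 37C 5% CO2; HDAC-Glo I/II reagent 30 min RT; luminescence readout.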

[14] = qHTS assay to identify small molecule HDAC inhibitors - cell viability counter screen (AID 1259365); also: nearly all actives have a fitted effect of over 50% in size; also: potency is read from the fitted curve at half-maximal effect
How it was run: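 Counter screen in wild-type HCT-116 cells: compounds dissolved in DMSO are pin-transferred onto overnight-plated cells and left 2hr at 37C. ATP-based CellTiter-Glo luminescence then measures viable cells.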

[15] = qHTS assay to identify small molecule agonists of the sonic hedgehog signaling (Shh) pathway - cell viability counter screen (AID 1259366); also: nearly all actives have a fitted effect of over 50% in size; also: potency is read from the fitted curve at half-maximal effect
How it was run: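 Cells are plated at 2,000 per well and left 4hr at 37C, 5% CO2 before compound addition. After 23hr of treatment, CellTiter-Fluor reagent is added for 1hr at 37C and fluorescence is measured.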

[16] = qHTS assay to identify small molecule antagonists of the sonic hedgehog signaling (Shh) pathway - cell viability counter screen (AID 1259367); also: nearly all actives have a fitted effect of over 55% in size; also: potency is read from the fitted curve at half-maximal effect
How it was run: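 Cytotoxicity was assessed in parallel with Shh reporter activity by measuring live-cell protease fluorescence (CellTiter-Fluor) in NIH/3T3 cells stably carrying Gli1-Luc, treated with compound under conditioned medium stimulation for 23 hr plus 1 hr reagent incubation.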

[17] = qHTS assay to identify small molecule agonists of the sonic hedgehog signaling (Shh) pathway (AID 1259368; calls by dose curve;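 also: NIH/3T3-derived 3T3Gli1-Luc cells carrying a stable Gli1-driven firefly luciferase reporter; series mostly up to about 92 µM; nearly all actives have a fitted effect of over 15% in size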)
How it was run: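 Read-out: firefly luciferase luminescence from a Gli1 response element reporter stably integrated in NIH/3T3-derived 3T3Gli1-Luc cells, measured 30 min at room temperature after reagent addition. Compound exposure lasted 24 hr at 37 C, 5% CO2.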

[18] = molecular target: Androgen receptor (Homo sapiens) (UniProt P10275); test: qHTS assay to identify small molecule antagonists of the androgen receptor (AR) signaling pathway using the MDA cell line in the presence of 0.5 nM R1881 (AID 1259243); also: nearly all actives have a fitted effect of over 50% in size
How it was run: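 MDA-kb2, MMTV-luc (AR/GR elements); 3,000 cells/well; cpd + 0.5 nM R1881 final; 16 hr 37C, 0% CO2; ONE-Glo 30 min RT; luminescence.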

[19] = qHTS assay to identify small molecule phospholipidosis (PLD) inducers (AID 1259344; active = well fitted curve in the direction sought with a large enough effect; an effect the other way counts as inactive or inconclusive)
How it was run: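 Cells (HepG2, 900 per well) attach for 4 h, receive LipidTOX Red and compound together, incubate 24 h at 37 C, are fixed 30 min with paraformaldehyde/Hoechst, then imaged at one site per well.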

[20] = A CellTox Green Cytotoxicity Assay to monitor cytotoxicity in HEK293 cells - 8 hour (AID 1224884); also: nearly all actives have a fitted effect of over 35% in size
How it was run: as §1
% is scaled to controls: 0 for no effect and ±100 for the full control effect.

Sequence of Estrogen receptor (Homo sapiens) (P03372 whole entry, looked up): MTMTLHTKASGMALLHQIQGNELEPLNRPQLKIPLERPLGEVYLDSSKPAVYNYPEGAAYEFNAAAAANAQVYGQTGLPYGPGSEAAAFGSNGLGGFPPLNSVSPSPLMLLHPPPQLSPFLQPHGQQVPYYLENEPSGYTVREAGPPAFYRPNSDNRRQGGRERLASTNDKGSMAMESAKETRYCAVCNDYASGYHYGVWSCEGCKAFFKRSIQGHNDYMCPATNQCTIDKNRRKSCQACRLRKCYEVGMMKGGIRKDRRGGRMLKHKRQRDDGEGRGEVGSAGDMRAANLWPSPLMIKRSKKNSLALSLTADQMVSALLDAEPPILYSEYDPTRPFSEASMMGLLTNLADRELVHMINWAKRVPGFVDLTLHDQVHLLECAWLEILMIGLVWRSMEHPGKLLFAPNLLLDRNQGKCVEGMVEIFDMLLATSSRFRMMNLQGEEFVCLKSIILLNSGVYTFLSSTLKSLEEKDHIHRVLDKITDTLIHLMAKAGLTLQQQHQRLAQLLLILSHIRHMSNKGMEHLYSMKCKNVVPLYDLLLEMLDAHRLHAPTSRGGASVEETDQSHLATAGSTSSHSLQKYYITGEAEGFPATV
Sequence of Androgen receptor (Homo sapiens) (P10275 whole entry, looked up): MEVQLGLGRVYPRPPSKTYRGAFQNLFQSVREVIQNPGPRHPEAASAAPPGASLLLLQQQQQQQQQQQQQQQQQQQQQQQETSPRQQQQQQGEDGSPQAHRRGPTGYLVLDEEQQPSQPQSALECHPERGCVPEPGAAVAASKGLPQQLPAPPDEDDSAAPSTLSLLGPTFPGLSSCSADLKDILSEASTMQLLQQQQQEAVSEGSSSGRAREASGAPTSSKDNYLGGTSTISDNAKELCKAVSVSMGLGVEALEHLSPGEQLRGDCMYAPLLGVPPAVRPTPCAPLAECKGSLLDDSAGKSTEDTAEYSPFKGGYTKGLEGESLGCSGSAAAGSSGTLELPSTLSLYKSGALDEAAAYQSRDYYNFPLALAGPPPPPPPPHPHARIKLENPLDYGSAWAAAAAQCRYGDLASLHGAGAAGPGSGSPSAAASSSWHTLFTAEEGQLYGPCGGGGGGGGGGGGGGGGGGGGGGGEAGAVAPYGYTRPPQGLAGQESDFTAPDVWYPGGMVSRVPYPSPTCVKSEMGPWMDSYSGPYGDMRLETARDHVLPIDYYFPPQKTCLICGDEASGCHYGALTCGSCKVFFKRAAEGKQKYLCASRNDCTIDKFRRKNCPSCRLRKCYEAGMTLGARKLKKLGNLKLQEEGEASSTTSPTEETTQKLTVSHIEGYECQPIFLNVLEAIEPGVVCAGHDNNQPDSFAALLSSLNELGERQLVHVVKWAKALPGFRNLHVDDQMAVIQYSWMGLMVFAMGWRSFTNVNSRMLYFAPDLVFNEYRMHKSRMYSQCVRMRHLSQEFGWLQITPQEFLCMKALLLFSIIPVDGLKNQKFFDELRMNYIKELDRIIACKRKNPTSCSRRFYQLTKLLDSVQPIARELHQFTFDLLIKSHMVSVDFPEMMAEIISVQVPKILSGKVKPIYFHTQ

CCOC(=O)OCC
inactive: Potency [1] | Potency [2] | Potency [3] | Potency [4] | Potency [5] | Potency [6] | Potency [7] | Potency [8] | Potency [9] | Potency [10] | Potency [11] | Potency [12] | Potency [13] | Potency [14] | Potency [15] | Potency [16] | Potency [17]

CCOC(=O)/C=C/C(=O)O
inactive: Potency [1] | Potency [2] | Potency [3] | Potency [4] | Potency [5] | Potency [6] | Potency [8] | Potency [9] | Potency [10] | Potency [11] | Potency [18] | Potency [12] | Potency [13] | Potency [14] | Potency [15] | Potency [16] | Potency [17]

N#C[C@@H]1C[C@@H]2C[C@@H]2N1C(=O)[C@@H](N)C12CC3CC(CC(O)(C3)C1)C2
inactive: Potency [1] | Potency [2] | Potency [3] | Potency [4] | Potency [5] | Potency [6] | Potency [7] | Potency [9] | Potency [10] | Potency [11] | Potency [12] | PLD induction [19] -3.21% [at 7.66 µM] | Potency [13] | Potency [14] | Potency [15] | Potency [16] | Potency [17]

NC(=O)Cn1c(=O)cc(CCN2CCN(c3nccc4sccc34)CC2)c2ccc(F)cc21
active: Potency [5] 49 µM | Potency [8] 13.8 µM
inactive: Potency [1] | Potency [2] | Potency [3] | Potency [20] | Potency [9] | Potency [10] | Potency [11] | Potency [14] | Potency [17]

CCCCCCOC(=O)CCCCCCCC(=O)OCCCCCC
inactive: Potency [1] | Potency [2] | Potency [3] | Potency [4] | Potency [5] | Potency [6] | Potency [7] | Potency [8] | Potency [9] | Potency [10] | Potency [11] | Potency [13] | Potency [14] | Potency [15] | Potency [16]

CCC(C(=O)OCCN(CC)CC)c1ccccc1 (stereo unspecified)
inactive: Potency [1] | Potency [2] | Potency [3] | Potency [4] | Potency [5] | Potency [6] | Potency [7] | Potency [9] | Potency [10] | Potency [11] | Potency [18] | Potency [12] | outcome [19] | Potency [14] | Potency [15] | Potency [16] | Potency [17]

CCCCC(=O)O[C@]1(C(=O)CO)[C@@H](C)C[C@H]2[C@@H]3CCC4=CC(=O)C=C[C@]4(C)[C@@]3(F)[C@@H](O)C[C@@]21C
inactive: Potency [1] | Potency [2] | Potency [3] | Potency [20] | Potency [9] | Potency [10] | Potency [11] | Potency [12] | Potency [14] | Potency [15] | Potency [16] | Potency [17]

COc1ccccc1N=Nc1c(S(=O)(=O)O)cc2cc(S(=O)(=O)O)cc(NC(C)=O)c2c1O
active: Potency [10] 22.9 µM | Potency [11] 25.7 µM | Potency [14] 25.7 µM | Potency [15] 25.7 µM | Potency [16] 25.7 µM
inactive: Potency [1] | Potency [2] | Potency [3] | Potency [4] | Potency [5] | Potency [6] | Potency [7] | Potency [8] | Potency [9] | Potency [17]

CO[C@H]1C=CO[C@@]2(C)Oc3c(C)c(O)c4c(O)c(c5c(c4c3C2=O)=NC2(CCN(CC(C)C)CC2)N=5)NC(=O)/C(C)=C\C=C/[C@H](C)[C@H](O)[C@@H](C)[C@@H](O)[C@@H](C)[C@H](OC(C)=O)[C@@H]1C
active: Potency [3] 47.9 µM

O=C(Nc1ccc([N+](=O)[O-])cc1)Nc1ccc([N+](=O)[O-])cc1
active: Potency [5] 8.49 µM
inactive: Potency [2] | Potency [20] | Potency [8] | Potency [9] | Potency [10] | Potency [11] | outcome [19] | Potency [14] | Potency [16] | Potency [17]

O=C(c1ccc(O)cc1)c1ccc(Cl)cc1
active: Potency [5] 22.3 µM
inactive: Potency [2] | Potency [3] | Potency [20] | Potency [4] | Potency [8] | Potency [9] | Potency [10] | Potency [11] | Potency [14] | Potency [16] | Potency [17]

CC(COc1ccc(C(C)(C)C)cc1)OS(=O)OCCCl (stereo unspecified)
inactive: Potency [1] | Potency [2] | Potency [4] | Potency [6] | Potency [8] | Potency [9] | Potency [10] | Potency [11] | Potency [13] | Potency [14] | Potency [15] | Potency [16] | Potency [17]
active: Potency [12] 1.38 µM

CC(C)CCCCCCOC(=O)CCCCC(=O)OCCCCCCC(C)C
inactive: Potency [2] | Potency [3] | Potency [20] | Potency [4] | Potency [5] | Potency [6] | Potency [7] | Potency [8] | Potency [9] | Potency [10] | Potency [11] | Potency [12] | Potency [13] | Potency [14] | Potency [15] | Potency [16]

CCc1nn(CCCN2CCN(c3cccc(Cl)c3)CC2)c(=O)n1CCOc1ccccc1
inactive: Potency [1] | Potency [2] | Potency [20] | Potency [7] | Potency [9] | Potency [10] | outcome [19] | Potency [13] | Potency [14] | Potency [15] | Potency [16] | Potency [17]
active: Potency [5] 8.49 µM | Potency [6] 10.7 µM | Potency [11] 26.6 µM | Potency [12] 11.9 µM

COC(=O)Nc1nc2ccc(C(=O)c3cccs3)cc2[nH]1
active: Potency [13] 11.9 µM
inactive: Potency [1] | Potency [2] | Potency [4] | Potency [7] | Potency [8] | Potency [9] | Potency [10] | Potency [11] | outcome [19] | Potency [14] | Potency [15] | Potency [17]

C/C=C/C=C/CCCCCCCO
active: Potency [8] 13.8 µM
inactive: Potency [2] | Potency [20] | Potency [4] | Potency [5] | Potency [9] | Potency [10] | Potency [11] | Potency [12] | Potency [13] | Potency [14] | Potency [17]

CCCCCCCCCCCC[N+](C)(C)CCCS(=O)(=O)[O-]
inactive: Potency [2] | Potency [3] | Potency [4] | Potency [5] | Potency [6] | Potency [8] | Potency [9] | Potency [10] | Potency [11] | Potency [12] | Potency [13] | Potency [14] | Potency [15] | Potency [16] | Potency [17]
